An excerpt weighted towards active compounds, which were near 27% of everything screened.
Cav32 inh: Cav3.2 calcium influx blockers – cell-based, Fluo-4 calcium fluorescence, FDSS, MLSMR library, primary screen; Voltage-dependent T-type calcium channel subunit alpha-1H (Homo sapiens), O95180; Cav3.2-expressing cells; active compounds read low; B-score at 10 µM; 100,000 compounds, 4% hits; AID 449739, 2010;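 active = single-dose well whose peak fluorescence ratio is a statistical outlier from its plate by either plate-standardised score or position-corrected B-score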
CYP2C19 inh: blockers of cytochrome P450 2C19 activity – biochemical, luminescence, ADME assay, primary screen; P33261; CYP2C19 Supersomes, luciferin-H EGE luminescence, 30 min; inhibition, % at 5 µM; 96,000 compounds, 21% hits; AID 778, 2007;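 active = CYP2C19 inhibition above a set limit at 5 µM in the primary screen, cut at about 50% in these data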
CYP2C19 activ: human CYP2C19 activators, primary screen, biochemical, luminescence | 96,000 tested, under 10 active | AID 1025, 2008 | activation factor at 5 µM | Cytochrome P450 2C19 (Homo sapiens), P33261 | recombinant CYP2C19, luciferin-H EGE luminescence; active compounds read high; 0 = fully inhibited enzyme, 1 = untreated enzyme;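 active = activation factor of at least 2 at 5 µM in the primary screen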
CYP2C9 activ: human CYP2C9 activators, primary screen, biochemical, luminescence; 96,000 compounds, 1.4% hits; recombinant CYP2C9, luciferin-H conversion; active compounds read high; factor 1 = untreated enzyme, 0 = blocked; activation factor at 5 µM; Cytochrome P450 2C9 (Homo sapiens), P11712;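 active = activation factor of 2 or more for CYP2C9 at a 5 µM dose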
Target sequence (P11712 whole entry, looked up): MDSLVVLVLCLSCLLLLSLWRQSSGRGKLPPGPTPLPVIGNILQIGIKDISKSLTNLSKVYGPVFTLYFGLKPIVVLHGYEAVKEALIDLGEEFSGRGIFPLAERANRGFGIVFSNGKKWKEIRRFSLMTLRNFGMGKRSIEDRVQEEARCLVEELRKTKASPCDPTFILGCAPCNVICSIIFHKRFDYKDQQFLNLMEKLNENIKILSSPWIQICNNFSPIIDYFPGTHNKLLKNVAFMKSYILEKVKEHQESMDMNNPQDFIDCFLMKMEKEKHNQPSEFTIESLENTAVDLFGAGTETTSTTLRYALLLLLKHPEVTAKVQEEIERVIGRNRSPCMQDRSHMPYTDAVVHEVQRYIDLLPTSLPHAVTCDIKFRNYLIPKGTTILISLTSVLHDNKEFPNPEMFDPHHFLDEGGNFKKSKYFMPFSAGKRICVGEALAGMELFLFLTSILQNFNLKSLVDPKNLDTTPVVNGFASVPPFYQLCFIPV
CYP2C9 inh: blockers of cytochrome P450 2C9 activity – biochemical, luminescence, ADME assay, primary screen. P11712. CYP2C9 Supersomes, luciferin-H conversion. inhibition, % at 5 µM. 96,000 compounds, 20% hits. AID 777, 2007;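 active = blocking of liver enzyme CYP2C9 beyond about 50% at 5 µM, limit read from the data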
Of the large screens only hits and unclear results are named; the others gave an inactive call.

CCOC(=O)C1CCCN(S(=O)(=O)c2cccs2)C1 (stereo unspecified)	none
O=C(c1cc2ccccc2oc1=O)N1CCN(CCc2ccccc2)CC1	none
COc1ccc(C2NCCC3(O)CCCCC23)c(OC)c1OC (stereo unspecified)	none
O=C(Cn1nc(-c2ccccc2)c2ccccc2c1=O)NCCN1CCOCC1	none
COc1ccc(N(CC(=O)Nc2ccc(C)cn2)S(=O)(=O)c2c(C)noc2C)cc1	CYP2C19 inh 73, CYP2C9 inh 70
O=C(CSc1ccccn1)Nc1nncs1	none (no result: CYP2C19 inh, CYP2C19 activ, CYP2C9 activ, CYP2C9 inh)
CCNC(=O)COC(=O)/C=C/c1ccccc1[N+](=O)[O-]	none
CCOC(=O)c1c(C)[nH]c(C)c1C(=O)COC(=O)CNC(=O)c1ccc(OCC)cc1	CYP2C19 inh 53
CNC(=O)c1nc(C)c(C2(C)CC(c3cccc([N+](=O)[O-])c3)=NO2)s1 (stereo unspecified)	none (no result: CYP2C19 inh, CYP2C19 activ, CYP2C9 activ, CYP2C9 inh)
CCOC(=O)NC(Nc1sc2c(c1C(N)=O)CCCC2)(C(=O)OCC)C(F)(F)F (stereo unspecified)	none
CCN1CCc2nc(SCC(=O)Nc3ccc(OC)cc3)c(C#N)cc2C1	CYP2C9 inh 72.9
CN(Cc1ccccc1)C(=O)CN(c1ccc(F)cc1)S(=O)(=O)c1ccc2c(c1)OCCO2	Cav32 inh -5 (no result: CYP2C19 inh, CYP2C19 activ, CYP2C9 activ, CYP2C9 inh)
COC(=O)Cn1c(=O)c2c(nc3n2CC(C)CN3c2ccc(C)c(C)c2)n(C)c1=O (stereo unspecified)	none (no result: CYP2C19 inh, CYP2C19 activ, CYP2C9 activ, CYP2C9 inh)
CCc1ccc(/C=N/NC(=O)c2cc(C3CC3)nc3ccccc23)s1	CYP2C9 inh 81
COc1cccc(Oc2cnc(N)nc2-c2ccc(OC)cc2O)c1	CYP2C19 inh 75.5, CYP2C9 inh 78.6
Cc1ccc(-c2noc(CCCC(=O)Nc3cccnc3)n2)cc1	none
O=C(NCCOC12CC3CC(CC(C3)C1)C2)c1cccc(Br)c1	CYP2C19 inh 72
CCOc1ccc2nc(SCc3ccccc3C#N)sc2c1	CYP2C19 inh 51, CYP2C9 activ 2.5
C/C(N)=C(/C#N)C(=O)CSc1ncnc2ccccc12	CYP2C19 inh 71
Cc1cc(C2(c3ccc(O)c(C)c3)C(=O)Nc3ccccc32)ccc1O	none (no result: Cav32 inh)
COc1ccc(-c2c(C#N)c(SCC(=O)Nc3ccccc3)nc3c2CCCC3)cc1	none (no result: CYP2C19 inh, CYP2C19 activ, CYP2C9 activ, CYP2C9 inh)
Cc1c(C#N)c2ccccc2n1CCOc1ccccc1F	CYP2C9 inh 51
CCC1(C)Cc2ccccc2-c2nc3n(c(=O)c21)CC(C(=O)O)S3 (stereo unspecified)	CYP2C9 inh 69
Cc1ccc(S(=O)(=O)N2CCC(=O)N(C(COCc3cccc(C(F)(F)F)c3)Cc3ccccc3)CC2)cc1 (stereo unspecified)	none (no result: CYP2C19 inh, CYP2C19 activ, CYP2C9 activ, CYP2C9 inh)
O=c1c2ccccc2ncn1CCCSc1ccc(Cl)cc1	none
O=C(COc1ccccc1Br)NCc1ccco1	none
CC(=O)N1CCN=C1SCc1ccccc1Cl	CYP2C9 activ 2.6
CC(=O)N1CCC(=NNS(=O)(=O)c2cccc([N+](=O)[O-])c2)CC1	none
O=C(O)CCc1ccc(-c2ccc(Br)cc2)n1Cc1ccco1	none
CCN(C(=O)c1ccnc(C(C)(C)C)c1)c1ccccc1	CYP2C19 inh 61
CCN(N=Nc1cccc([N+](=O)[O-])c1)c1cccc([N+](=O)[O-])c1	CYP2C9 inh 58
Cc1[nH]nc2c1C(c1ccc(Cl)cc1)C(C#N)=C(N)O2 (stereo unspecified)	CYP2C19 inh 53
C(=C\c1nc2ccccc2[nH]1)/c1ccccc1	CYP2C19 inh 72, CYP2C9 inh 60
O=C1c2ccc(-c3nc4ccccc4o3)cc2C(=O)N1Cc1cccnc1	none (no result: CYP2C19 inh, CYP2C19 activ, CYP2C9 activ, CYP2C9 inh)
Cn1c(C(=O)OC(C(=O)NCc2ccco2)c2ccncc2)cc2sccc21 (stereo unspecified)	CYP2C19 inh 98, CYP2C9 inh 90
O=C(c1ccc(Cl)cc1)C1CCN(C(=O)C2CC2)CC1	CYP2C19 inh 83
CC1=C(CC(=O)c2ccc(Cl)cc2)C(=O)c2ccccc2C1=O	CYP2C19 inh 51
CCOc1nc(SCCOc2ccccc2)nc(N(C)C)n1	none
